Test results taken from PubChem BioAssay (NCI).
This is part of a sample that, as a whole, favours compounds with a hit. Of some 79,000 tested, about 15% had one in any assay. Calls of active or inactive are those of the source. Rule as the data show it: active = growth inhibition above about 70%; inactive = the rest.

Test: NCI Yeast Anticancer Drug Screen. Data for the mec2-1 strain (AID 157)
Details: S. cerevisiae mec2-1 strain, at 50.0 µM, hits give high values
Summary of the method: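 Readout is yeast growth inhibition, normalised to vehicle-treated controls, in the mec2-1 strain exposed to compound.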

Row | SMILES | growth inhibition
1 | CC1=NN(c2ccccc2)C(=O)C1C(=O)c1ccccc1 (stereo not given) | -3.65% (inactive)
2 | COc1ccc(NCc2ccc(C)cc2)cc1 | -17.1% (inactive)
3 | ClCCCC1(CCCCl)OCCO1 | -25.1% (inactive)
4 | O=c1oc(-c2cccc([N+](=O)[O-])c2)nc2ccccc12 | -10.2% (inactive)
5 | COc1cc(C2N(c3ccccc3)CCN2c2ccccc2)cc(OC)c1OC | 62.9% (inactive)
6 | CCOc1ccc(NC(=O)C2CCC(C)(C(=O)O)C2(C)C)cc1 (stereo not given) | 0.35% (inactive)
7 | CC12CCC(CC1)C(C)(C)O2 | 3.3% (inactive)
8 | O=C1c2ccccc2C(=O)c2c1cccc2N1C(=O)C=CC1=O | 37.9% (inactive)
9 | O=C(/C=C(\[O-])c1ccccc1)CCCCCCC(=O)/C=C(\[O-])c1ccccc1.O=C(/C=C(\[O-])c1ccccc1)CCCCCCC(=O)/C=C(\[O-])c1ccccc1.O=C(/C=C(\[O-])c1ccccc1)CCCCCCC(=O)/C=C(\[O-])c1ccccc1.[La+3].[La+3] | -8.75% (inactive)
10 | O=C1c2ccccc2C(=O)N1/N=C/c1cc(Cl)cc(Cl)c1O | -17.4% (inactive)
11 | C=C1C(=O)OC2CC(C)C3(O)CCC(=O)C3(C)CC12 (stereo not given) | -24.9% (inactive)
12 | O=C(NC(CO)C(O)c1ccc([N+](=O)[O-])cc1)C(Cl)Cl (stereo not given) | -35.6% (inactive)
13 | COc1c2c(c3c(c1OC)c(=O)c1ccccc1n3C)OCO2 | 10.8% (inactive)
14 | CC1OC23CCCCC2C(C#N)(C#N)C1(C#N)C(=N)O3 (stereo not given) | 9.5% (inactive)
15 | CCCCCCCCCC(O)CCCCC (stereo not given) | -21.2% (inactive)
